SMILES strings stand for the structures. Where a name gives a salt, the structure may show the parent alone. Whole data set: some 2,800 compounds, median “cell viability relative to vehicle” near 0.98, cut for the lowest 2% near 0.45. For the sample, the lowest values were picked, then their nearest neighbours and some compounds at random.

The subject of this assay is NCI-H2228 alectinib-DTP. In words: cell viability relative to vehicle (fraction of vehicle); NCI-H2228 is an ALK-positive lung cancer line and DTP means drug-tolerant persister; higher = less growth inhibition. The conditions noted are these: 100 nM; treatment time 6 days. The method, boiled down: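 Parental NCI-H2228 cells and drug-tolerant persister cells (made with 1000 nM of a targeted drug for 13 days) were seeded in 384-well plates. The next day, the 3114-agent TargetMol anti-cancer compound library was added at 100 nM, with DMSO as vehicle. After 6 days, ATP was read with the CellTiter-Glo 3D Cell Viability Assay. Each value is cell viability relative to vehicle-treated cells.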
For the compound `O=C(O)c1ccc2c(c1)C(=O)c1ccccc1C2=O`, the cell viability was determined as 1.08.

In turn, `O=c1cc(-c2ccc(O[C@@H]3O[C@H](CO)[C@@H](O)[C@H](O)[C@H]3O)cc2)oc2cc(O)c([C@@H]3O[C@H](CO)[C@@H](O)[C@H](O)[C@H]3O[C@@H]3OC[C@H](O)[C@H](O)[C@H]3O)c(O)c12` [Vaccarin] gave a cell viability of 0.919.

Compound `C[C@H]1COC2(CCN(c3nc(=O)c4cc(C(F)(F)F)cc([N+](=O)[O-])c4s3)CC2)O1` yielded a cell viability of 1.05.

The compound `CC(=O)NC(Cc1ccccc1)C(=O)O` (stereo unspecified) [Afalanine] returned a cell viability of 0.984.

`CC(NC(=O)C(Cc1ccccc1)NC(=O)OCc1ccccc1)C(=O)CF` (stereo unspecified) returned a cell viability of 0.979.

`COC[C@H](NC(=O)c1cnc(C)s1)C(=O)N[C@@H](COC)C(=O)N[C@@H](Cc1ccccc1)C(=O)[C@@]1(C)CO1` [Oprozomib] showed a cell viability of 0.371.

On to `Cc1cc(F)c(C(=O)Nc2cccc(-c3nncn3C(C)C)n2)cc1-n1cnc(C2CC2)c1` [Selonsertib], for which the cell viability worked out at 0.918.

The compound `O=c1[nH]c(=O)n([C@@H]2O[C@H](CO)[C@@H](O)[C@H]2O)cc1F` [5-Fluorouridine] showed a cell viability of 0.837.

Turning to `Cn1nccc1Nc1nccc(-c2cc3c(s2)C(C)(C)N(CCN2CCOCC2)C3=O)n1`, the cell viability is 1.06.

Turning to `Cc1nc(-c2cn3c(n2)-c2ccc(-c4cnn(C(C)(C)C(N)=O)c4)cc2OCC3)n(C(C)C)n1` [Taselisib], the cell viability came to 0.425.

Turning to `CC(C)n1ncnc1-c1cn2c(n1)-c1ccc(O[C@@H](C)C(N)=O)cc1OCC2`, the cell viability came to 0.717.

`O[C@H]1[C@H]2c3cc4c(cc3CN3CCC(=C[C@@H]1O)[C@H]23)OCO4` [Lycorine chloride] yielded a cell viability of 0.966.

The compound `CC(=O)N[C@H]1CSSC[C@@H](C(N)=O)NC(=O)[C@H](C(C)C)NC(=O)[C@H](C)NC(=O)[C@H](Cc2c[nH]cn2)NC1=O` [Exherin trifluoroacetate] registered a cell viability of 1.11.

Regarding `COc1cc2c(NC3CCN(C(C)C)CC3)nc(C3CCCCC3)nc2cc1OCCCN1CCCC1`, the cell viability came out at 1.15.

Compound `N[C@@H](CCCCNC(=O)C(F)(F)F)C(=O)O` [N-6-Trifluoroacetyl-L-lysine] gave a cell viability of 0.966.

In turn, `Cc1ncc(NC(=O)c2ccc(CN3CCN(C)CC3)c(C(F)(F)F)c2)cc1Nc1nccc(-c2cccnc2)n1` [Flumatinib] gave a cell viability of 1.15.

In turn, `Cc1ccc(C(=O)Nc2ccc(CN3CCN(C)CC3)c(C(F)(F)F)c2)cc1C#Cc1cnc2[nH]ncc2c1` [GZD824 Dimesylate] registered a cell viability of 0.33.

`CCN1CCN(Cc2ccc(NC(=O)c3ccc(C)c(NC(=O)c4cncc(-c5cccs5)c4)c3)cc2C(F)(F)F)CC1` showed a cell viability of 0.789.

Take `Cc1ccc(C(=O)Nc2ccc(CN3CCN(C)CC3)c(C(F)(F)F)c2)cc1C#Cc1cnc2cccnn12` [Ponatinib]: the cell viability is 0.834.

In the case of `Cc1ccc(C(=O)Nc2ccc(CN3CCN(C)CC3)c(C(F)(F)F)c2)cc1C#Cc1cnc2[nH]ncc2c1`, the cell viability is 0.423.

`CS(=O)(=O)Nc1ccc([N+](=O)[O-])cc1OC1CCCCC1` returned a cell viability of 1.12.

Take `Cc1ccc(/C(=C\CN2CCCC2)c2ccccn2)cc1` [Triprolidine hydrochloride]: the cell viability was 1.18.

For the compound `C/C(=N\NC(=S)N1CCC1)c1ccccn1`, the cell viability came to 0.362.

Compound `S=C(N/N=C1/CCCc2cccnc21)N1CCN(c2ccccn2)CC1` displayed a cell viability of 1.09.

`Cn1c(O)c(C2=c3ccccc3=NC2=O)c2ccccc21` [Methylisoindigotin]: the cell viability is 0.85.

In the case of `CC(C)=CCc1cc2c(cc1O)oc(=O)c1c3ccc(O)cc3oc21` [Psoralidin], the cell viability came to 1.15.

For `CC(C)c1nc(CN(C)C(=O)N[C@@H](CCN2CCOCC2)C(=O)N[C@H](CC[C@H](Cc2ccccc2)NC(=O)OCc2cncs2)Cc2ccccc2)cs1` [Cobicistat], the cell viability worked out at 1.02.

In turn, `COc1ccc(C[C@H](NC(=O)[C@H](C)NC(=O)CN2CCOCC2)C(=O)N[C@@H](Cc2ccccc2)C(=O)C2(C)CO2)cc1` (stereo in doubt) had a cell viability of 1.03.

Compound `CC(C)C[C@H](NC(=O)[C@H](CCc1ccccc1)NC(=O)CN1CCOCC1)C(=O)N[C@@H](Cc1ccccc1)C(=O)N[C@@H](CC(C)C)C(=O)[C@@]1(C)CO1` [Carfilzomib] came in with a cell viability of 0.116.

In turn, `N[C@@H](CSCCB(O)O)C(=O)O` registered a cell viability of 0.835.

Compound `O=C(O)Cn1c2c(c3cc(F)ccc31)CN(C(=O)c1cccc3ccccc13)CC2` [Setipiprant] displayed a cell viability of 1.18.

Compound `CC(C)(C)c1ccc(C(=O)NC(=S)Nc2ccc(N)cc2)cc1` [Tenovin3] displayed a cell viability of 0.734.

On to `CCCCCCCCCCCCCC(=S)NCCCC[C@H](NC(=O)OCc1ccccc1)C(=O)Nc1ccccc1` [Thiomyristoyl], for which the cell viability worked out at 1.11.

Regarding `C/C=C1\NC(=O)[C@H]2CSSCC/C=C/[C@H](CC(=O)N[C@H](C(C)C)C(=O)N2)OC(=O)[C@H](C(C)C)NC1=O` [Romidepsin], the cell viability amounted to 0.116.

`O=c1nc(N2CCN(CC3CCCCC3)CC2)sc2c([N+](=O)[O-])cc(C(F)(F)F)cc12` returned a cell viability of 0.985.

Regarding `CCC(Sc1nnc2c(n1)[nH]c1ccccc12)C(=O)N1c2ccccc2Sc2ccccc21` (stereo unspecified) [Inauhzin], the cell viability came to 1.06.

Turning to `CCc1c2c(nc3ccc(O)cc13)-c1cc3c(c(=O)n1C2)COC(=O)[C@]3(O)CC`, the cell viability is 0.263.

The compound `CCc1c2c(nc3ccc(OC(=O)N4CCC(N5CCCCC5)CC4)cc13)-c1cc3c(c(=O)n1C2)COC(=O)[C@]3(O)CC` [Irinotecan] registered a cell viability of 1.07.

As to `CC[C@@]1(O)C(=O)OCc2c1cc1n(c2=O)Cc2cc3c(CN(C)C)c(O)ccc3nc2-1` [Topotecan hydrochloride], the cell viability turned out to be 0.245.

Take `CC[C@@]1(O)C(=O)OCc2c1cc1n(c2=O)Cc2cc3cc(O)ccc3nc2-1` [Hydroxy Camptothecine]: the cell viability was determined as 0.255.

The compound `CCc1c2c(nc3ccc(OC(=O)N4CCC(N5CCCCC5)CC4)cc13)-c1cc3c(c(=O)n1C2)COC(=O)[C@]3(O)CC` [Irinotecan hydrochloride trihydrate] had a cell viability of 1.05.

On to `CC[C@@]1(O)C(=O)OCc2c1cc1n(c2=O)Cc2cc3cc(O)ccc3nc2-1` [10-Hydroxycamptothecin], for which the cell viability came out at 0.304.

`COc1ccc(S(=O)(=O)NCc2ccc(C(=O)NCCc3ccc(Cl)cn3)cc2)cc1`: the cell viability was determined as 1.14.

`CN1CCN(c2ccc(C(=O)Nc3cc(-c4cccc(NS(=O)(=O)c5ccccc5)c4)[nH]n3)cc2)CC1`: the cell viability came to 0.98.

`CC(C)Cc1ccc(-c2nc(-c3ccc(CN4CC(C(=O)O)C4)c(F)c3)no2)cc1` [S1p-receptor-agonist-1] returned a cell viability of 1.03.

Regarding `OC(CCN1CCCCC1)(c1ccccc1)C1CCCCC1` (racemic) [DL-trihexyphenidyl hydrochloride], the cell viability came out at 0.964.

`CCCC[S+]([O-])c1sc2nc(-c3cccs3)cc(-c3ccccc3)c2c1N` (stereo unspecified) yielded a cell viability of 1.

On to `Nc1c(S(=O)(=O)c2ccccc2)c2nc3ccccc3nc2n1-c1ccc(F)cc1`, for which the cell viability came to 1.11.

As to `Cc1cccc(C)c1N(CC(=O)Nc1ccc(-c2ncon2)cc1)C(=O)C1CCS(=O)(=O)CC1` [Amenamevir], the cell viability is 0.926.

For the compound `CC(C)=CC(=O)CCC(=O)N1CCN(Cc2cc3nc(-c4cccc5[nH]ncc45)nc(N4CCOCC4)c3s2)CC1`, the cell viability came out at 0.892.

Compound `O=C1Nc2ccccc2/C1=C/c1ccc(F)cc1` came in with a cell viability of 1.04.

As for `N#Cc1c(-c2ccccc2)cc(-c2cc(Br)ccc2O)[nH]c1=O`, the cell viability amounted to 0.907.

Take `CC/C(=C(/c1ccc(/C=C/C(=O)O)cc1)c1ccc2[nH]ncc2c1)c1ccc(F)cc1Cl`: the cell viability came to 1.07.

For the compound `CCOC(=O)c1c(C)[nH]c(C=C2C(=O)Nc3ccccc32)c1C` [VEGFR2 Kinase Inhibitor I], the cell viability is 1.19.

Consider `COc1c(O[C@@H]2O[C@H](CO)[C@@H](O)[C@H](O)[C@H]2O)cc2occ(-c3ccc(O)cc3)c(=O)c2c1O` [Tectoridin], for which the cell viability amounted to 1.03.

Regarding `Cc1[nH]c2ccccc2c1CCNC(=O)c1cccs1`, the cell viability was found to be 0.919.

For the compound `CN(C)Cc1ccc(S(=O)(=O)n2ccc(/C=C/C(=O)NO)c2)cc1` [Resminostat hydrochloride], the cell viability amounted to 1.15.

On to `Cc1[nH]c2ccccc2c1CCNCc1ccc(/C=C/C(=O)NO)cc1` [Panobinostat], for which the cell viability was determined as 0.22.

The compound `Cc1ccc(S(=O)(=O)Nc2cc(C(F)(F)F)ccc2C(=O)Nc2nc(-c3ccccc3)cs2)cc1` registered a cell viability of 0.852.

In turn, `CCC(=O)O[C@]1(C(=O)CO)CC[C@H]2[C@@H]3CCC4=CC(=O)CC[C@]4(C)[C@H]3CC[C@@]21C` [17 alpha-propionate] showed a cell viability of 0.936.

`NC[C@H]1OB(O)c2c(OCCCO)cccc21` [Epetraborole hydrochloride] showed a cell viability of 1.11.

Turning to `Cc1cc(O)c(-c2ccc(C(C)CN)cc2)c2c1[nH]c(=O)c1sccc12` (stereo unspecified), the cell viability is 0.15.

For the compound `O=C1C[C@@H](c2ccccc2)Oc2cc(O)cc(O)c21` [Pinocembrin], the cell viability worked out at 0.964.

The compound `C[C@H](CCOc1cccc(CC(=O)O)c1)N(Cc1cccc(C(F)(F)F)c1Cl)CC(c1ccccc1)c1ccccc1` came in with a cell viability of 0.781.

`C=C1CC[C@H]2C(=C)CC[C@H]3C(=C)C(=O)O[C@@H]3[C@@H]12` [Dehydrocostus Lactone] returned a cell viability of 0.984.

`CC(C)=CCC[C@](C)(O)[C@H]1CC[C@]2(C)[C@@H]1[C@H](O)C[C@@H]1[C@@]3(C)CC[C@H](O)C(C)(C)[C@@H]3CC[C@]12C` [(20S)-Protopanaxadiol] showed a cell viability of 0.908.

The compound `Cc1c(-c2ccc(N3CCc4cccc(C(=O)Nc5nc6ccccc6s5)c4C3)nc2C(=O)O)cnn1CC12CC3CC(CC(C3)C1)C2` yielded a cell viability of 0.806.

As for `CCn1cc(C(=O)O)c(=O)c2c(N)c(F)c(NC3CCCCC3)cc21`, the cell viability amounted to 1.1.

`Cc1ccc(S(=O)(=O)Cc2nc(-c3ccc(C(=O)NCc4cccnc4)cc3)oc2C)cc1` displayed a cell viability of 0.955.

`O=C(NCc1ccc(S(=O)(=O)c2cc(F)cc(F)c2)cc1)c1ccc2nccn2c1` gave a cell viability of 0.34.

As for `CC1(C)CC[C@]2(C(=O)O)CCC3=C([C@@H](CCl)C[C@@H]4[C@@]5(C)C[C@H](O)[C@H](O)[C@@](C)(C(=O)O)[C@@H]5CC[C@@]34C)[C@@H]2C1` [Senegenin], the cell viability was found to be 0.889.

The record behind these values is the supplement of paper PMC10600219.
